# High-throughput results: PubChem, National Center for Advancing Translational Sciences (NCATS)
# Only a selection was taken, and hits are over-represented in it overall.
# KDM5B inh: Primary screen for KDM5B Histone Demethylases FDH-coupled qHTS; KDM5B demethylase, FDH-coupled NADH fluorescence (FDH is formaldehyde dehydrogenase); AID 1347165, 2019; Potency, µM (doses to about 57.7 µM), actives largely listed as inhibitors; hit rate 2.6% among 220,000; active = well fitted inhibition curve with a large enough effect; note: 0% is about no effect; nearly all actives have a fitted effect of over 70% in size
# Target sequence (Q9UGL1 whole entry, looked up): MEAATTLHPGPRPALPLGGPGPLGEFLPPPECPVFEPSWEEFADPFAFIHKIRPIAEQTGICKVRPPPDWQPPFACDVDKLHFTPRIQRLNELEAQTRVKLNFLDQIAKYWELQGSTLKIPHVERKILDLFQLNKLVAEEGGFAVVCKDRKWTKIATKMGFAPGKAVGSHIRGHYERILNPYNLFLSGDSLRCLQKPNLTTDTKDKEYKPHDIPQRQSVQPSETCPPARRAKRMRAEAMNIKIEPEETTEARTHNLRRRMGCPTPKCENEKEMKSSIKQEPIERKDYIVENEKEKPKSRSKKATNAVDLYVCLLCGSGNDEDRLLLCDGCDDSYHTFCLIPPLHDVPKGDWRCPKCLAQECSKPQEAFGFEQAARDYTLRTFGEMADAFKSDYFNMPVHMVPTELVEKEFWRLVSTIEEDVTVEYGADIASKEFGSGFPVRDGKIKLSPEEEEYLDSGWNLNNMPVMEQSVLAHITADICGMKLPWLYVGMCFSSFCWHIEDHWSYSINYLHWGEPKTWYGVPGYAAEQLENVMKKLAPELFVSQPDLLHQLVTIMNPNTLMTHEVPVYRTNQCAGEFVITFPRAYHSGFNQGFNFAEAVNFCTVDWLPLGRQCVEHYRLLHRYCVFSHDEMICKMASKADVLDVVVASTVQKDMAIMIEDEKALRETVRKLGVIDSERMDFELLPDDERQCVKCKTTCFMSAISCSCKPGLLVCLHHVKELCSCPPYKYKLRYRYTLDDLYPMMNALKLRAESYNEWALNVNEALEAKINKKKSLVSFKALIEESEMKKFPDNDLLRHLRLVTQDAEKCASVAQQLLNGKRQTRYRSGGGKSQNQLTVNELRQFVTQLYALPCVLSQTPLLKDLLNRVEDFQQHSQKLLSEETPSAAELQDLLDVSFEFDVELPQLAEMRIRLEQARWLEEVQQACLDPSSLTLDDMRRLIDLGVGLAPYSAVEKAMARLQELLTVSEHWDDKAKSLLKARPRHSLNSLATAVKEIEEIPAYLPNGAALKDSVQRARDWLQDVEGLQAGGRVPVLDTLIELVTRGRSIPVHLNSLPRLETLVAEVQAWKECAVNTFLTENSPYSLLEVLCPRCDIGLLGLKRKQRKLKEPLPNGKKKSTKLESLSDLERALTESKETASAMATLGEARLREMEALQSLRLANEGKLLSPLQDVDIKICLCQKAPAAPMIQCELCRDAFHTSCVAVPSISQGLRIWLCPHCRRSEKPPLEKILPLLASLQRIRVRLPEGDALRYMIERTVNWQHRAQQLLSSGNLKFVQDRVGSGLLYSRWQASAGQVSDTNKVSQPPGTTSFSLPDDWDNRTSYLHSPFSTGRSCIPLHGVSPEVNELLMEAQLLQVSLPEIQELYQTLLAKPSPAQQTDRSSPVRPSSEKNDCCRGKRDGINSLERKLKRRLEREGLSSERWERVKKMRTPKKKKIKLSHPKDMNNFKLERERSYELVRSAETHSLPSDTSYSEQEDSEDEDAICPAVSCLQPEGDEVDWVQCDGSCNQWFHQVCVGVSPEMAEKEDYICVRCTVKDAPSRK
#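 Here, H3K4me3 peptide (12.5 µM in substrate mix) is demethylated by KDM5BΔAP, 200 nM final, after 10 min compound exposure. Formaldehyde product is coupled through FDH (0.25 U/mL in mix) to NADH fluorescence; 30-min ΔRFU feeds dose-response curves.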
# Active calls of the source: *; i = inactive. Potency is the fitted concentration of half-maximal effect.
SMILES,KDM5B inh
CC1CCc2nc3sc4c(c3c(-c3ccc(Cl)cc3)c2C1)CCC4 (centres undefined),i
N#C/C(=C/c1cccc(OC(F)F)c1)c1ccccn1,i
Cc1cc(Cl)ccc1NC(=O)Cn1nc(C(=O)O)c2ccccc2c1=O,i
Cc1ccc(-c2cnc(CCC(=O)Nc3nc(C)cs3)o2)cc1,i
CC(C)(C)CC(=O)NCc1cccnc1Oc1cccc(C(F)(F)F)c1,i
Cc1noc(C)c1-c1cc2cc(CO)oc2c(-c2ccc(F)c(Cl)c2)n1,31.6µM*
Cc1ccc(NC(=O)Cc2n[nH]c(=O)c3ccccc23)cc1,i
Cc1ccc(S(=O)(=O)N[C@H]2CO[C@H]3[C@@H]2OC[C@@H]3n2nnnc2Oc2ccc(-n3cncn3)cc2)cc1,i
CSCc1c(C(=O)OC2CCOC2=O)oc2ccccc12 (centres undefined),i
Cn1cc(-c2cnc3[nH]cc(CC(=O)N4CCCC4)c3c2)cn1,i
O=C(COC(=O)c1cc2ccccc2oc1=O)NCc1ccccc1Cl,i
Cc1cc(SCC(=O)NC(C)C(C)C)nc2c(C)cccc12 (centres undefined),i
CCOC(=O)COc1ccc(/C=C2/NC(=O)NC2=O)cc1Br,i
O=C(NCc1ccc(Cl)nc1)c1cc2cccnn2n1,35.5µM*
CC(=O)c1ccc(NC(=O)c2cccc3c2ccn3C)cc1,i
CCOC(=O)C1=C(COC(=O)c2oc3c(F)cccc3c2C)NC(=O)NC1C (centres undefined),i
Clc1ccccc1C1(c2ccnc(C3CC3)n2)CCNCC1,i
COc1ccccc1CNC(=O)COc1ccc2c(C)cc(=O)oc2c1,i
O=C(NC1CCCC(C(F)(F)F)C1)C1CCCCC1 (centres undefined),i
CC(C)NC(=O)c1ccccc1Cl,i
Cc1ccc(-c2nnc3ccc(C)cc3c2C(=O)O)cc1,i
COc1ccc(-c2nccn3cc(C(=O)NCCN4CCCCC4)nc23)cc1,20µM*
CNc1nc2c(s1)C(c1cccc(F)c1)CC(=O)N2 (centres undefined),28.2µM*
O=[N+]([O-])c1cccc(CON=C2CCC3(CC2)OCCO3)c1,i
COc1ccc(-c2nc(CNC(=O)Nc3ccc(C)cc3)c(C)o2)cc1,i
SMILES,KDM5B inh
CC(C)=CCC1(CO)CCCN(Cc2cc(=O)n3cc(C)sc3n2)C1 (centres undefined),28.2µM*
COc1ccc(-c2nccc3c(=O)cc(N4CCOCC4)oc23)cc1OC,i
O=C(Nc1ccc2oc(=O)ccc2c1)c1cccc2c(Cl)cccc12,i
CSCc1noc(CNC(=O)c2ccc(-c3ccccc3Cl)o2)n1,31.6µM*
COc1cccc(-c2cc3c(=O)n(CCNC(=O)C4CCN(C(C)=O)CC4)ccn3n2)c1,20µM*
CCn1nc(C(=O)Nc2cc(S(=O)(=O)N(C)C)ccc2C)c2ccccc2c1=O,i
O=C1CC(c2cccc(Cl)c2)c2cc(Br)c3ccccc3c2N1 (centres undefined),i
COc1ccc(F)cc1-c1ccc(COc2ccc3c(cnn3CCC(=O)O)c2)cc1,i
Cc1nn2c(c1-c1ccccc1Oc1ccccc1)N(C(=O)c1ccnn1C)CCC2,i
O=C(NCc1nnc2n1CCC2)c1ccc2nc(-c3ccc(F)cc3)cn2c1,31.6µM*
COCc1cc(=O)n(CC(=O)Nc2cccc(Br)c2)c(N2CCOCC2)n1,28.2µM*
Cn1c(=O)[nH]c(=O)c2c1nc(NCc1ccco1)n2Cc1ccccc1,i
CCOc1ccc(-c2noc(-c3ncn4c3COC(c3ccc(F)cc3)C4)n2)cc1 (centres undefined),i
Cc1ccc(CNC(=O)c2ccc(NC(=O)c3cc4c(=O)[nH]c(C)cn4n3)cc2)cc1,3.16µM*
CSCCC(=O)N1CCCC(CCc2ccccc2F)C1 (centres undefined),i
CC(CCc1ccccc1)NC(=O)Cn1ccn2nc3c(c2c1=O)CCCC3 (centres undefined),20µM*
Cc1cc(C2CC(=O)OC3=C2C(=O)CC(C)(C)C3)c(C)s1 (centres undefined),i
Cc1ccc2nc(C)c(C(=O)N3CCCc4ccccc43)cc2c1,i
CC(C)=CCC1(CO)CCCN(CC(=O)N2CCCCCC2)C1 (centres undefined),i
COc1ccc(OCCOC(=O)c2ccc3c(c2)NC(=O)CS3)cc1,i
COc1cccc(N2C(=O)NC(=NC3CCCCC3)C23CCCN(Cc2ccccc2)C3)c1 (centres undefined),i
Cc1nc(COc2ccc(C(=O)Nc3ccccc3N3CCOCC3)cc2)cs1,i
O=C(NC1CCOC2(CCOCC2)C1)c1cnc2c(O)cccn2c1=O (centres undefined),31.6µM*
Cc1ccc(C)c(CC(=O)NCc2cc3n(n2)CCN(C(=O)N(C)C)C3)c1,i
O=C1CSC(c2cccc(Br)c2)N1c1cccc(C(F)(F)F)c1 (centres undefined),i
SMILES,KDM5B inh
COC(=O)[C@@H]1Cc2c([nH]c3ccccc23)[C@H]2C[C@@H](NCCc3cnc[nH]3)C[C@@H](c3cccc(Cl)c3)N21,i
COc1ccc(CC(=O)Nc2ccc3n(c2=O)C[C@H]2C[C@@H]3CN(C(=O)c3ccc(-c4ccccc4)cc3)C2)cc1,25.1µM*
Cc1cc(C)c(CNC(=O)c2nc(-c3ccccc3)cc3c2ccn3C(C)C)c(=O)[nH]1,i
COc1ccc(C(=O)N(Cc2cc3ccc(C)cc3[nH]c2=O)c2ccc(C)cc2)cc1OC,i
CCC(C)NC(=O)Cn1ccn2nc3c(c2c1=O)CCCC3 (centres undefined),i
COc1cccc(-c2nnnn2[C@H]2CO[C@H]3[C@@H]2OC[C@@H]3NC(=O)c2ccc(C)cc2)c1,i
NC(=O)C(Cc1ccccc1)NS(=O)(=O)c1ccc(Cl)s1 (centres undefined),i
CCc1c(C)sc(NC(=O)C2CC2c2ccccc2)c1C#N (centres undefined),i
CNC(=O)c1ccc2c(c1)C1(CCN(CC3CC3)C1)CN2Cc1ccccc1 (centres undefined),35.5µM*
O=C1CC(c2ccccc2)N(C(=O)CNC(=O)c2ccoc2)CCCCCCN1 (centres undefined),i
O=C(NCc1nnc2n1C(C(=O)NCc1ccc(F)cc1)CC2)c1ccc(Cl)cc1Cl (centres undefined),i
COc1ccccc1-c1nocc1CCC(=O)O,i
O=C(Nc1ccc(F)c(F)c1)c1cnc2ccccc2n1,i
O=C(Nc1ccc(Cl)c(C(F)(F)F)c1)c1ccc(F)cc1,i
CC(C)NC(=O)c1cc2c(=O)n3ccccc3nc2s1,i
CCN(CC)CCNC(=O)NC(=O)c1ccccc1,i
COc1ccc(C=O)cc1COC(=O)COc1ccc(Cl)cc1Cl,i
COc1ccc(-c2[nH]nc3ncc(C(=O)N4CCN(Cc5ccccc5)CC4)nc23)c(C)c1,i
Cn1ncc2c(C(=O)NCc3cccnc3)cc(-c3ccc(Cl)cc3Cl)nc21,79.4µM*
O=C(NCc1nnc2n1CCC2)Nc1ccccc1,i
CCOc1ccc(-n2nc(C(=O)NCCCN(CC)Cc3ccccc3)c3ccccc3c2=O)cc1,i
CCOC(=O)C(NC(=O)Cc1cc(OC)c(OC)c(OC)c1)C(=O)OCC,i
Cc1c(-c2ccc(F)cc2)[nH]c2ccc(CNCc3cnn(C)c3)cc12,31.6µM*
C[S+](=O)([O-])N1CCn2cc(C(=O)NCc3ccc(Cl)nc3)nc2C1,i
CCc1ccc(OCC(=O)N(CC#N)C2CC2)cc1,i
O=C(COc1cccc(Br)c1)Nc1ccc(NC(=O)C2CC2)cc1,i
Cn1nc(CC(=O)NCC2CCCCC2)c2ccccc2c1=O,i
COc1cc(F)ccc1-c1nccc2c(=O)cc(-c3cccnc3)oc12,i
